Source: PubChem BioAssay (NCATS)
Results filed as inconclusive are left out. Values without a mark were called inactive. The source made the active and inactive calls. Calls follow the shape of the dose curve; as a rule, active = well fitted inhibition curve with a large enough effect; inconclusive = small, poorly fitted or top-dose-only effect; inactive = flat fitted curve, though single readings scatter.

Experiments:
CRL-7250 = normal cell line; assay: Cytotoxic Profiling of Annotated Libraries Using Quantitative High-Throughput Screening (AID 1296008); conditions: Five cell lines viability, CellTiter-Glo ATP luminescence, 48-72 h; max response: stronger effect = lower value; also: potency is read from the fitted curve at half-maximal effect; as to max response: % is scaled to controls: 0 for no effect and ±100 for the full control effect
Outline: (§1)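 Cytotoxicity was measured as CellTiter-Glo ATP luminescence, read after 10 min at room temperature. Compound treatment of the cells lasted 48 or 72 hr at 37 degrees Celsius in a qHTS format.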

HEK293 = assay: as above; conditions: Five cell lines viability, CellTiter-Glo ATP luminescence, 48-72 h; max response: stronger effect = lower value
Outline: as §1

HaCat [1] = assay: as above; conditions: Five cell lines viability, CellTiter-Glo ATP luminescence, 48-72 h; max response: stronger effect = lower value
Outline: as §1

NIH3T3 = assay: as above; conditions: Five cell lines viability, CellTiter-Glo ATP luminescence, 48-72 h; max response: stronger effect = lower value
Outline: as §1

HACAT [2] = assay: qHTS assay to identify novel small-molecules to repurpose for Merkel cell carcinoma treatment (AID 1296009); conditions: MCC and control cell lines, CellTiter-Glo viability, 72 h; at 44.8 µM (top of the series) unless noted
Outline: (§2)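 Cell viability measured by CellTiter-Glo following 72 hr compound treatment at 37 degree celsius, with NPC and MIPE libraries tested in 8- and 11-point concentration series.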

KB-3-1 = assay: Cytotoxic Profiling of Annotated Libraries Using Quantitative High-Throughput Screening (AID 1296008); conditions: Five cell lines viability, CellTiter-Glo ATP luminescence, 48-72 h; max response: stronger effect = lower value; also: potency is read from the fitted curve at half-maximal effect; as to max response: % is scaled to controls: 0 for no effect and ±100 for the full control effect
Outline: as §1

HEK293T = assay: qHTS assay to identify novel small-molecules to repurpose for Merkel cell carcinoma treatment (AID 1296009); conditions: MCC and control cell lines, CellTiter-Glo viability, 72 h; at 44.8 µM (top of the series) unless noted
Outline: as §2
Also: nearly all actives have a fitted effect of over 60% in size.

`COc1cc(C(=O)O[C@H]2[C@@H]3C=CO[C@@H](O[C@@H]4O[C@H](CO)[C@@H](O)[C@H](O)[C@H]4O)[C@@H]3[C@@]3(CO)O[C@@H]23)ccc1O` was tested, and the max response (CRL-7250) was -1.79%, the max response (HEK293) was 4.28% and the outcome (HaCat [1]) was “inactive”. For the same compound, the outcome (NIH3T3) was “inactive” and the outcome (HACAT [2]) was “inactive [at 17.4 µM]”.

In the case of `C=CC(C)(C)c1[nH]c2cccc3c2c1C[C@@H]1[C@@H]3[C@@H](OC(C)=O)[C@H](C)CN1C`, the max response (CRL-7250) is reported as -2.45%, the outcome (HEK293) is reported as “inactive” and the outcome (HaCat [1]) is reported as “inactive”. The max response (KB-3-1) was 4.47%, the outcome (NIH3T3) was “inactive” and the outcome (HACAT [2]) was “inactive”. The outcome (HEK293T) was “inactive”.

`CC(=O)O[C@H]1C[C@@H](OC(C)=O)C(C)(C)C2C[C@@H](O)[C@]3(C)C(CC[C@@]4(C)[C@H](C5=CC(=O)OC5O)C[C@H]5O[C@]543)[C@]21C` (stereo partly specified) was tested, and the max response (CRL-7250) was 2.14%, the outcome (HEK293) was “inactive” and the max response (HaCat [1]) was -10.3%. For the same compound, the max response (KB-3-1) was 6.85%, the outcome (NIH3T3) was “inactive” and the outcome (HEK293T) was “inactive [at 17.4 µM]”.

With `CN1[C@H]2C[C@H](OC(=O)[C@H](CO)c3ccccc3)C[C@@H]1[C@@H](O)C2` the max response (CRL-7250) was -1.08%, the outcome (HEK293) was “inactive” and the outcome (HaCat [1]) was “inactive”. The max response (KB-3-1) was 1.1%, the outcome (NIH3T3) was “inactive” and the outcome (HACAT [2]) was “inactive”. The outcome (HEK293T) was “inactive”.

With `CC(C)C1(OO)C=C2C(=O)CC3C(C)(C(=O)O)CCCC3(C)C2CC1` (stereo unspecified) the max response (CRL-7250) was -0.339%, the max response (HEK293) was 2.31% and the outcome (HaCat [1]) was “inactive”. For the same compound, the max response (KB-3-1) was 7.41%, the outcome (NIH3T3) was “inactive” and the outcome (HACAT [2]) was “inactive”.

`CN1C(=O)c2ccccc2NC(=O)[C@]12O[C@@H]2c1ccccc1` was tested, and the max response (CRL-7250) was -12.4%, the outcome (HEK293) was “inactive” and the max response (HaCat [1]) was -12.1%. For the same compound, the max response (KB-3-1) was 8.97%, the max response (NIH3T3) was -7.39% and the outcome (HEK293T) was “inactive”.

With `COC1CC(OC2CCC3(C=O)C(CCC4C3CCC3(C)C(C5=CC(=O)OC5)CCC43O)C2)OC(C)C1OC1OC(CO)C(O)C(O)C1O` (stereo unspecified) the Potency (CRL-7250) was 96.8 nM (active), the Potency (HEK293) was 193 nM (active) and the Potency (HaCat [1]) was 685 nM (active). The outcome (NIH3T3) was “inactive”.
